aSyn yeast inh = rescues yeast growth from alpha-synuclein toxicity. Yeast expressing alpha-synuclein, growth rescue, BacTiter-Glo, 24 h. Potency, µM (titrated, usually from 46.1 µM), without a hit: top-dose growth rescue (activation), actives largely listed as activators. 370,000 compounds, 0.14% hits; further: % of control where 0% means no effect; nearly all actives have a fitted effect of over 65% in size
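Screening used galactose-induced yeast with toxic alpha-synuclein levels, exposed to compound for 24 hr at 30 deg C. Cell growth, read with BacTiter-Glo luminescence, gave the measured signal.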
Abeta yeast res = A-beta toxicity reversal in yeast; yeast expressing A-beta42, growth rescue, OD600, 48 h; response scale: 0% DMSO, 100% iron-clioquinol control; Potency, µM (doses to about 46.1 µM), hits mostly activators; 410,000 compounds, 0.063% hits; AID 1347071; further: nearly all actives have a fitted effect of over 55% in size
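Yeast A-beta toxicity model in growth medium with pinned compounds, 48 h at 30 C; growth read as absorbance at 600 nm. Normalized to FeCl3/clioquinol equimolar mix (positive) and DMSO (negative).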
FUS yeast rescue = rescues growth of FUS-expressing yeast; 390,000 compounds, 0.24% hits; AID 1347120; Potency, µM (titrated, usually from 76.6 µM), most hits filed as activators; S. cerevisiae FUS-expressing, growth rescue, OD600, 24 h;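 further: plate controls were DMSO vehicle for no effect and reference control for full effect; nearly all actives have a fitted effect of over 55% in size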
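Quantitative HTS measuring growth restoration of FUS-toxic yeast. Galactose-induced cells (OD 0.005) were exposed 24hr at 30C to compounds at several concentrations, then absorbance at 600 nm was recorded.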
TDP-43 yeast inh = TDP-43 toxicity inhibition in yeast; TDP-43 expressing yeast growth rescue, BacTiter-Glo, 24 h; 410,000 compounds, 1.8% hits; Potency, µM (top dose mostly 46.1 µM), without a hit: at the top dose growth rescue (activation), hits mostly activators; further: % of control where 0% means no effect; nearly all actives have a fitted effect of over 50% in size
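Galactose-induced TDP-43 yeast, OD600=0.02, compound pinned; 24 hr, 30 deg C; BacTiter-Glo luminescence for growth. Inhibitors of TDP-43 toxicity read as activators.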
* = called active by the depositor; i = inactive; ? = inconclusive; · = not tested or not shown; ! = not active in a repeat; [ ] = another dose, or the depositor's remark. Sampled rows, rich in hits. Any-hit rate of the full collection: about 2.1%. The call rests on the fitted dose curve; in most records, active means well fitted curve in the direction sought with a large enough effect; inconclusive means small, poorly fitted or top-dose-only effect, or another doubt; inactive means no such curve, though single readings can be large; an effect the other way counts as inactive or inconclusive. Potency means the concentration at half of the fitted maximal effect.

SMILES	aSyn yeast inh	Abeta yeast res	FUS yeast rescue	TDP-43 yeast inh
Cc1c(C(=O)Nc2ccc(C(C)C)cc2)sc2nc[nH]c(=O)c12	·	i	i	11.2%
O=C(CN1N=C(c2ccc(Cl)cc2)CCC1=O)NCCc1ccc(Cl)cc1	·	?	?	22.4µM*
COC(=O)c1ccccc1NC(=O)Cn1nc(C(F)(F)F)c2c1CCCC2	·	i	i	-1.3%
NC(=S)NN=C1CSSC1	2.82µM*	?	i	20µM*
COc1cccc(C2CC(=O)Nc3c2c(=O)[nH]c2nc4ccccc4n32)c1 (stereo not drawn)	-7.6%	i	i	-6.7%
COc1ccc(-c2cc(C#N)nc(Oc3ccc(Cl)cc3)n2)cc1	3.9%	i	·	0.0%
CNC(=S)Nc1ccc(C23CC4CC(CC(C4)C2)C3)cc1	-7.0%	7.08µM*	i	-6.0%[0.397 µM]
Cc1cccc(-n2nnnc2S(C)(=O)=O)c1	·	i	i	17.8µM*
CC1=Nc2cc(C(=O)O)ccc2Sc2c(C)ccc(C)c21	6.6%	i	i	25.1µM*
COc1ccc(NC(=O)c2nn(C)c3c2CSc2ccc(C)cc2-3)cc1OC	·	i	i	22.4µM*
O=C(O)c1cccc(Oc2ccc([N+](=O)[O-])cc2)c1	19.0%	i	i	17.8µM*
COc1cccc(-n2nnnc2S(C)(=O)=O)c1	-17.1%	i	·	1µM*
COc1ccc(Nc2nnc(SCC3CCCCO3)s2)cc1 (stereo not drawn)	-18.3%	i	i	11.2µM*
Cc1csc(NC(=O)c2cc3c(s2)CCCCC3)n1	-34.6%	i	i	-1.1%
Cc1csc(N/N=C/c2c(F)cccc2Cl)n1	-18.2%	i	i	28.2µM*
CC(C)c1c(C(=O)N/N=C/c2ccc3c(c2)OCO3)nnn1-c1nonc1N	-6.0%	i	i	11.2%
CC1(C)Cc2c(C#N)c(NCCCO)nc(-c3ccccc3)c2CO1	2.8%	i	i	12.6µM*
CC(C)NC(=O)c1ccc(CSc2nc3ccncc3n2Cc2cccc(F)c2)cc1	·	i	i	13.0%
COc1ccccc1Cc1c(-c2ccc(C)cc2)nc2c(C)cc(Br)cn12	10.7%	i	?	35.5µM*
CCOc1ccc(N(C(=O)CC(C)C)S(=O)(=O)c2ccc3c(c2)oc(=O)n3C)cc1	·	i	i	8.1%
Cc1cccc(-c2nc(CCNC(=O)COc3ccccc3)cs2)c1	·	i	i	35.5µM*
OC(c1ccc(F)c(F)c1)c1nc(-c2cccs2)cs1 (stereo not drawn)	-0.4%	i	i	22.4µM*
Cc1cc2occ(CC(=O)N(C)CC(=O)Nc3ccccc3C(F)(F)F)c2cc1C	1.5%	i	i	20µM*
CC(=O)Nc1cc(C(=O)NCc2ccccc2Cl)ccc1Sc1ccc(F)cc1	·	i	i	22.4µM*
COc1ccc(Cl)cc1NS(=O)(=O)c1ccc2[nH]c3c(c2c1)CCCC3	·	i	i	12.6µM*
SMILES	aSyn yeast inh	Abeta yeast res	FUS yeast rescue	TDP-43 yeast inh
O=C(O)c1cccc(-c2csc(C(O)c3ccc(F)c(F)c3)n2)c1 (stereo not drawn)	-2.8%	i	i	?
CCCCCCC(=O)NC1CCCCN(Cc2ccccc2C)C1=O (stereo not drawn)	·	·	i	·
Cc1ccc(NC(=O)CC2SC(=O)N(c3ccccc3)C2=O)cc1 (stereo not drawn)	5.3%	i	i	20µM*
COc1cc2nc(Cl)nc(NC(C)C)c2cc1OC	0.3%	·	·	·
Cc1cccc(-c2nc(C)c(CCNC(=O)C(=O)Nc3c(C)cc(C)cc3C)s2)c1	5.8%	i	i	12.9%
CSc1ccc(CNC(=O)c2sc3ncnc(N(C)C4CCCCC4)c3c2C)cc1	·	i	?	10.6%[9.22 µM]
CC(C)N1C2OC(C3OC4C(O3)N(C(C)C)S(=O)(=O)N4C(C)C)OC2N(C(C)C)S1(=O)=O (stereo not drawn)	7.08µM*	i	i	?
COc1cccc(C2Nc3ccccc3C(=O)N2Cc2ccccc2)c1 (stereo not drawn)	2.5%	i	i	19.8%
CCOC(=O)c1c(-c2ccccc2)oc2ccc(O)cc12	3.8%	i	i	?
Cc1cccc(-c2nc(CCNC(=O)Cc3ccccc3)cs2)c1	·	i	i	15.8µM*
O=C(C1CCCCC1)N1CCN=C1SCc1cccnc1	1.7%	i	i	?
CCn1cnc2c1c(=O)n(Cc1cccc(Br)c1)c(=O)n2Cc1ccccc1	-0.4%	i	i	22.4µM*
Cc1sc2nc(-c3cccnc3)nc(Cl)c2c1-c1ccccc1	-23.2%	i	·	25.1µM*
CCOc1ccccc1-c1ccc(C(=O)NCc2ccccc2)o1	3.4%	i	i	15.8µM*
CCOC(=O)Cc1csc(NC(=O)c2ccc(NC(C)=O)cc2)n1	-8.9%	i	i	-4.8%
C=CCC[C@H](Cc1ccc(F)cc1)C(=O)OC[C@@H](Cc1c[nH]c2ccccc12)NC(=O)[C@@H](CC=C)CC(=O)N[C@@H](CO)Cc1ccccc1	4.9%	i	i	-3.0%
CC(=O)c1cccc(NC(=O)c2oc(=O)c3ccccc3c2-c2ccccc2)c1	·	i	i	15.1%
COc1ccc(CCC(=O)NCCOc2ccc(Cl)cc2)cc1	2.1%	i	i	8.91µM*
COc1cccc(N2CCN(CC(=O)NCc3ccco3)CC2)c1	·	·	i	·
CCN(Cc1ccccc1)S(=O)(=O)c1cc(C(=O)Nc2cc(Cl)cc(Cl)c2)ccc1F	·	i	i	15.4%
Cc1cc(NC(=O)COC(=O)c2c(Cl)cccc2Cl)no1	-2.6%	i	i	15.8µM*
COc1cccc(NC(=O)Cn2cc(C(=O)C3CCCCC3)c3ccccc32)c1	·	i	i	6.2%
COc1ccc(CNC(=O)c2cc(-c3cccs3)on2)cc1	-4.1%	i	i	5.62µM*
Cc1nn(C)c(C(=O)Nc2ccn(Cc3c(F)c(F)cc(F)c3F)n2)c1[N+](=O)[O-]	7.1%	i	·	7.94µM*
Nc1cc(=O)nc(SCC(=O)N(C2CCCCC2)C2CCCCC2)n1-c1ccccc1	-3.8%	i	28.2µM*	-14.3%
COc1cc2nc(NC3CCN(C)CC3)nc(NC3CCN(C)CC3)c2cc1OC	0.5%	·	·	·

Assay outcomes deposited in PubChem by National Center for Advancing Translational Sciences (NCATS).
